Experimental data reported in PubChem BioAssay AID1159580 (chemical genetic matrix, 2015).
Several values for one entry are separate records, joined by “and”; a condition that tells them apart may be missing. Equal values may be shown once. Out of some 5,500 compounds screened, about 2,000 (36%) were called active. Another 18% or so got no clear call; they are omitted. Cut-off read from the data, not from the text of the source: active = normalized growth mostly below about 0.91 (no sharp cut-off); inconclusive = no clear call, values can overlap the other calls; inactive = mostly above about 0.92. This is one part of the list.

Assay: chemical genetic growth profiling, strain panel (AID 1159580);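 note: tested at 20 µM; growth read once vehicle control cultures reached saturation at 30 °C; 1 = growth at the plate median or of vehicle wells; lower values mean less growth of the strain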
Conditions: S. cerevisiae deletion strains, growth OD

Measured: normalized growth

CC(C)[C@@H]1CC[C@@H](C)C[C@H]1O
inactive: locus YAL021C, strain ccr4, active compounds read low 0.968 | locus YAL026C, strain drs2, active compounds read low 0.987 | locus YAL030W, strain snc1, active compounds read low 0.984 | locus YBL061C, strain skt5, active compounds read low 1.01 | locus YBR009C, strain hhf1, active compounds read low 0.998 | locus YBR021W, strain FUR4, active compounds read low 1.03 | locus YBR023C, strain chs3, active compounds read low 1.01 | locus YBR171W, strain sec66, active compounds read low 0.973 | locus YBR229C, strain ROT2, active compounds read low 1.01 | locus YBR231C, strain swc5, active compounds read low 0.988 | locus YBR279W, strain paf1, active compounds read low 0.998 | locus YCL011C, strain gbp2, active compounds read low 0.982 | locus YCL016C, strain dcc1, active compounds read low 0.995 | locus YCL029C, strain bik1, active compounds read low 1.01 | locus YCL061C, strain MRC1, active compounds read low 0.986 | locus YCL069W, strain vba3, active compounds read low 0.973 | locus YCR088W, strain abp1, active compounds read low 0.979 | locus YDL005C, strain med2, active compounds read low 0.98 | locus YDL035C, strain GPR1, active compounds read low 1.02 | locus YDL040C, strain nat1, active compounds read low 0.979 | locus YDL074C, strain BRE1, active compounds read low 0.997 | locus YDL101C, strain DUN1, active compounds read low 1.01 | locus YDL134C, strain PPH21, active compounds read low 1.01 | locus YDL185W, strain tfp1, active compounds read low 1.02 | locus YDL192W, strain arf1, active compounds read low 1.02 | locus YDR001C, strain nth1, active compounds read low 0.978 | locus YDR069C, strain doa4, active compounds read low 0.992 | locus YDR101C, strain arx1, active compounds read low 0.996 | locus YDR137W, strain rgp1, active compounds read low 0.898 | locus YDR150W, strain NUM1, active compounds read low 1.01 | locus YDR159W, strain sac3, active compounds read low 0.964 | locus YDR162C, strain NBP2, active compounds read low 1.02 | locus YDR195W, strain ref2 0.986 | locus YDR297W, strain sur2, active compounds read low 0.984 | locus YDR318W, strain mcm21, active compounds read low 1.02 | locus YDR334W, strain swr1, active compounds read low 0.951 | locus YDR335W, strain msn5, active compounds read low 0.984 | locus YDR388W, active compounds read low 1.01 | locus YDR392W, strain spt3, active compounds read low 0.958 | locus YDR502C, strain sam2, active compounds read low 1.01 | locus YEL003W, strain gim4, active compounds read low 0.989 | locus YEL037C, strain rad23, active compounds read low 0.968 | locus YEL061C, strain CIN8 (second series), active compounds read low 0.963 | locus YEL061C, strain CIN8, active compounds read low 1.01 | locus YER015W, strain faa2, active compounds read low 0.996 | locus YER016W, strain bim1, active compounds read low 0.992 | locus YER110C, active compounds read low 1.03 | locus YER111C, strain swi4, active compounds read low 0.961 | locus YER155C, strain BEM2 (second series), active compounds read low 0.94 | locus YER155C, strain BEM2, active compounds read low 1.01 | locus YER167W, strain BCK2, active compounds read low 1.02 | locus YFR010W, strain ubp6, active compounds read low 0.989 | locus YGL078C, strain dbp3, active compounds read low 1.02 | locus YGL086W, strain mad1, active compounds read low 1.01 | locus YGL167C, strain pmr1, active compounds read low 1 | locus YGL173C, strain kem1, active compounds read low 0.999 | locus YGL227W, strain vid30, active compounds read low 0.981 | locus YGL240W, strain doc1, active compounds read low 0.995 | locus YGL248W, strain PDE1, active compounds read low 0.992 | locus YGL253W, strain hxk2, active compounds read low 0.995 | locus YGR078C, strain PAC10, active compounds read low 0.975 | locus YGR135W, strain pre9, active compounds read low 1.04 | locus YGR229C, strain SMI1, active compounds read low 1.03 | locus YGR252W, strain gcn5, active compounds read low 1.03 | locus YHR013C, strain ard1, active compounds read low 1.03 | locus YHR027C, strain rpn1, active compounds read low 0.996 | locus YHR030C, strain SLT2, active compounds read low 1.01 and 0.979 | locus YHR079C, strain IRE1 (second series), active compounds read low 1.01 | locus YHR079C, strain IRE1, active compounds read low 0.991 | locus YHR094C, strain hxt1, active compounds read low 1.02 | locus YHR129C, strain ARP1, active compounds read low 1.01 | locus YHR142W, strain chs7, active compounds read low 0.988 | locus YHR200W, strain rpn10, active compounds read low 1.02 | locus YIL066C, strain RNR3, active compounds read low 0.994 | locus YIL073C, strain SPO22, active compounds read low 1.09 | locus YIL125W, strain kgd1, active compounds read low 1.01 | locus YIR030C, strain dcg1, active compounds read low 1.01 | locus YJL092W, strain hpr5, active compounds read low 0.977 | locus YJL095W, strain BCK1 (second series), active compounds read low 0.986 | locus YJL095W, strain BCK1, active compounds read low 0.972 and 0.985 | locus YJL115W, strain asf1, active compounds read low 0.981 | locus YJL129C, strain trk1, active compounds read low 0.937 | locus YJL134W, strain LCB3, active compounds read low 1.01 | locus YJL154C, strain vps35, active compounds read low 0.972 | locus YJL164C, strain tpk1, active compounds read low 0.998 | locus YJL166W, strain qcr8, active compounds read low 0.986 | locus YJL168C, strain set2, active compounds read low 1.01 | locus YJL187C, strain SWE1 (second series), active compounds read low 0.984 | locus YJL187C, strain SWE1, active compounds read low 0.99 | locus YJR043C, strain POL32, active compounds read low 1.02
